Source: PubChem BioAssay
Pf apPOL block = Pf-apPOL DNA polymerase inhibition. inhibition, % at 10 µM. hit rate 0.25% among 210,000. Recombinant Pf-apPOL, molecular beacon fluorescence, 1.5 h. AID 1794808
mHTT-CaM PPI inh = inhibitors of human mutant huntingtin-calmodulin interaction; inhibition, % at 15 µM; AlphaScreen His-mHTT/GST-CaM binding, luminescence; AID 1671202; hit rate 3.6% among 190,000;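 note: 0% = both proteins with DMSO and 100% = one protein alone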
* hit, by the source's call; i = inactive; x = not tested or not shown; + = active, no number. In the library only some 3.5% were active in any assay of this set; here they are far more common. Cut-off read from the data, not from the text of the source: active = inhibition above about 50%; inactive = the rest.

SMILES | Pf apPOL block | mHTT-CaM PPI inh
O=C(Cn1c(-c2nnco2)cc2ccccc21)NCc1ccco1 | 25.4 | 69.1*
Fc1cccc(-c2nc(CN3CCN(c4ccccc4F)CC3)no2)c1 | -4.5 | -4.3
O=C1NC2(CCN(Cc3ccccc3)CC2)N=C1c1cccc(F)c1 | -4.6 | 15.6
O=C(CN1CCc2ccccc2C1C(=O)N1CCCCC1)Nc1ccc(Cl)cc1F (configuration not stated) | -2.4 | -6.4
Cc1ccccc1OCC(=O)N1CCCC1c1nc(-c2cccc(Cl)c2)no1 (configuration not stated) | -4.8 | 45.2
Cc1ccccc1NS(=O)(=O)c1cccc(C(=O)Nc2ccc(C(=O)O)cc2)c1 | -15.8 | 3.9
O=C(NCCCN1CCCC1=O)C1c2ccccc2CC(=O)N1Cc1ccccc1 (configuration not stated) | -6.2 | -2.8
CC1=C(C(=O)Nc2ccc(C)c(Cl)c2)C(c2ccccc2Cl)NC(=O)N1 (configuration not stated) | -4.0 | 90.0*
Cc1cccc(-c2nnc(C)c(N3CCC(C)CC3)n2)c1 | -0.7 | 42.1
COc1ccc(NC(=O)c2nc(C)oc2C)c(OC)c1 | -7.6 | -3.5
Cc1cccc(-c2noc(C3CCCN3C(=O)COc3ccccc3)n2)c1 (configuration not stated) | 0.4 | 23.5
Cc1ccc(N(C)S(=O)(=O)c2ccc3[nH]cc(C(=O)N4CCC(C)CC4)c(=O)c3c2)cc1C | -20.9 | 32.0
COc1ccc(NC(=O)c2cn3c(n2)CCCC3)cc1 | -1.2 | -8.8
CC(=O)Nc1ccc(Nc2nc(-c3ccc(Cl)cc3)cs2)cc1 | -3.2 | 75.7*
Cn1ncc(N2CCCC(C(=O)N3CCC4(CC3)OCCO4)C2)cc1=O (configuration not stated) | -1.4 | -0.5
N#C/C(=C1/CCCCN1)c1nnc2n1CCCC2 | x | -1.7
O=C(C1CCN(c2nnc(-c3ccccc3)o2)CC1)N1CCCCC1 | -6.6 | -2.2
O=C(Nc1ccc(I)cc1Cl)c1ncn[nH]1 | -6.5 | 96.1*
CN(C)CCNC(=O)NCC12CC3CC(C1)CC(c1ccccc1)(C3)C2 | 2.0 | 78.7*
O=C(NCCC1CCCCN1S(=O)(=O)c1cccs1)c1cnccn1 (configuration not stated) | -3.1 | 3.0
O=C(c1ccc(F)cc1F)N1CCC(CCOCc2cccc(F)c2)CC1 | -3.2 | -12.1
CCOc1ccccc1/C=C1\C(=O)Nc2ccc(F)cc21 | -7.0 | 96.0*
CCCNC(=O)C1CCCN(c2ncccc2-c2noc(C3CCC3)n2)C1 (configuration not stated) | -4.8 | 4.3
O=[N+]([O-])c1ccccc1/C=C/CN1CCN(c2ccc(F)cc2)CC1 | -21.7 | 24.2
COCCn1c(-c2ccccc2)cnc1SCC(=O)Nc1ccccc1 | -15.3 | 0.2
SMILES | Pf apPOL block | mHTT-CaM PPI inh
N#CC1=C(N)SC(N)=C(C#N)C1c1ccc(Cl)c([N+](=O)[O-])c1 | -5.1 | 77.0*
Cc1nc(C)c(CCNS(=O)(=O)c2cc(Cl)ccc2Cl)s1 | -0.2 | -14.4
CCc1onc(C)c1C1CCCN1Cc1ccc(N(CC)CC)cc1 (configuration not stated) | 0.1 | 67.4*
COc1ccc(N(CC(=O)Nc2ccc(OCc3ccccc3)cc2)S(C)(=O)=O)cc1OC | -8.7 | 26.2
CN1C(=O)/C(=N\OC(=O)c2ccccc2Br)c2ccccc21 | 1.5 | i
COc1cccc(-c2nc3ccccn3c2NC(=O)c2ccccc2)c1 | 2.3 | 25.1
Cn1cc(-c2ccncc2)cc1C(=O)N1CCC(N2CCCCC2)CC1 | -1.7 | -7.5
COc1ccc(-c2nc3ccc(N=Cc4cc5c(cc4[N+](=O)[O-])OCO5)cc3o2)cc1 | -4.6 | 21.0
N#Cc1ccc(NC(=O)c2sc3ccccc3c2Cl)cc1 | -8.5 | x
Cc1ccc(NC(=O)C2CCCN(c3cn[nH]c(=O)c3)C2)cc1 (configuration not stated) | -0.1 | -3.9
CC(=O)N1c2c(cc(Br)cc2S(=O)(=O)N2CCc3ccccc32)CC1C (configuration not stated) | 1.4 | 20.0
Oc1c(C=NCc2ccccc2)[nH]c2ccc(Br)c(Cl)c12 | 7.5 | 36.0
O=C1OC(c2ccc(Cl)cc2Cl)=N/C1=C\c1cccc(F)c1 | -444.6 | -2.0
Cc1[nH]nc2nc(SCC(=O)NCC3CCCO3)n(-c3ccc(Br)cc3)c(=N)c12 (configuration not stated) | -6.1 | 52.0*
Cc1cc(C)c(NC(=O)CN(C)S(=O)(=O)c2ccc3[nH]c4c(c3c2)CCCC4)c(C)c1 | -3.8 | 37.5
C=C1CCN([C@H](C(=O)NCc2ccc(Cl)c(Cl)c2)C(C)C)S(=O)(=O)c2ccccc21 | -4.7 | 73.5*
COCCN1CCC(CNC(=O)C(=O)NCC(F)(F)F)CC1 | 27.4 | 5.2
COc1cccc(CN2CCc3c(cc(C(=O)NCCN4CCCC4)n3C)C2)c1 | -1.4 | 37.2
OCC(CO)(CO)NCC(O)Cn1c2ccccc2c2ccccc21 (configuration not stated) | 3.7 | 2.4
COc1ccccc1Nc1ncc(-c2cccs2)s1 | -0.5 | 25.0
Cc1nc(C)c(Cc2ccc(Cl)cc2)c(N2CCN(C(=O)C3CCC3)CC2)n1 | 3.2 | 92.9*
O=c1/c(=C/c2ccccc2)sc2nc(-c3cccs3)nn12 | -11.6 | 4.0
CC1=NN(c2nc(-c3ccccc3)cs2)C(=O)/C1=C/c1ccc(C)s1 | -8.9 | 3.0
Cc1nccn1CC(=O)N1CCCC2(C1)Nc1ccccc1NC2=NC1CCCC1 (configuration not stated) | -10.5 | 21.3
Cc1onc(-c2ccccc2Cl)c1C(=O)Nc1ccc(Cl)c(Cl)c1 | -7.1 | 80.3*
SMILES | Pf apPOL block | mHTT-CaM PPI inh
FC(F)(F)c1cccc(CN2CC(c3nc(Cc4ccccc4)no3)C2)c1 | -4.1 | 61.5*
Cc1c(CCOC(=O)C23CC4CC(CC(C)(C4)C2)C3)sc[n+]1CC(=O)c1ccccc1 | -1.0 | 99.3*
COc1ccc(C(=O)N2CCN(c3cccc(Cl)c3)C(=O)C2C)cc1 (configuration not stated) | 0.4 | -5.1
CSC(N=CN(C)C)=NN=C(C)c1cc2ccccc2o1 | -14.1 | x
CCCCN(CC)S(=O)(=O)c1ccc(C(=O)Nc2nnc(-c3ccccc3OC)o2)cc1 | -7.0 | 52.0*
O=[N+]([O-])/C(=C1/CCCCCN1)c1c(O)ccc2c1c([N+](=O)[O-])c1n2CCCCC1 | -0.6 | 16.0
COc1cccc(NC(=O)CSc2nc3n[nH]c(C)c3c(=N)n2-c2ccc(C)cc2)c1 | 0.2 | 57.0*
COc1ccc(C=C2Oc3c(ccc4c3CN(Cc3ccccn3)CO4)C2=O)c(OC)c1 | -89.2 | 100.2*
NCCNc1ccc([N+](=O)[O-])cc1 | -1.2 | 11.5
O=C(c1ccc2c(c1)C1C=CCC1C(c1ccc(Cl)cc1)N2)N1CCOCC1 (configuration not stated) | -0.8 | 82.8*
Clc1nc(NCc2ccco2)nc(NC2CCCCC2)n1 | x | -3.7
O=C1NC2(CCN(C(=O)c3cccc(F)c3)CC2)Nc2cc(Cl)ccc21 | 0.1 | 4.5
